Results from PubChem BioAssay (NCI).
Compounds without any hit were thinned out: in the full panel of roughly 79,000, 15% have a hit. Rule as the data show it: active = growth inhibition above about 70%; inactive = the rest.

Experiments:
[1] = NCI Yeast Anticancer Drug Screen. Data for the rad50 strain (AID 155);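 also: 0% = growth of vehicle-only cultures of the same strain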; conditions: S. cerevisiae rad50 strain growth inhibition; at 50.0 µM; active compounds read high
How it was run: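 Compounds were tested on a yeast strain with an engineered DNA damage repair alteration; the reported value is growth inhibition normalised to vehicle treatment.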

[2] = NCI Yeast Anticancer Drug Screen. Data for the mec2-1 strain (AID 157); conditions: S. cerevisiae mec2-1 strain, at 50.0 µM, active compounds read high
How it was run: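 Mutant yeast (mec2-1) grown with compound; growth inhibition relative to vehicle control reported.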

[3] = NCI Yeast Anticancer Drug Screen. Data for the sgs1 mgt1 strain (AID 161);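 also: 0% = growth of cultures given vehicle only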; conditions: S. cerevisiae sgs1 mgt1 strain, at 50.0 µM, active compounds read high
How it was run: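 Yeast cells carrying a defined DNA-repair defect were exposed to test compounds. Growth inhibition was measured relative to vehicle-treated controls.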

[4] = NCI Yeast Anticancer Drug Screen. Data for the cln2 rad14 strain (AID 165);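 also: 0% = growth equal to vehicle treated cultures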; conditions: S. cerevisiae cln2 rad14 strain, at 50.0 µM, active compounds read high
How it was run: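 Readout is yeast growth inhibition versus vehicle-treated controls, using a strain with cln2 and rad14 alterations exposed to compound.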

[5] = NCI Yeast Anticancer Drug Screen. Data for the bub3 strain (AID 167); conditions: S. cerevisiae bub3 mutant strain, at 50.0 µM, active compounds read high
How it was run: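 Growth of a checkpoint-deficient yeast mutant is measured after compound exposure. Values represent inhibition relative to vehicle.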

[6] = NCI Yeast Anticancer Drug Screen. Data for the mlh1 rad18 strain (AID 175); conditions: S. cerevisiae mlh1 rad18 strain growth inhibition; at 50.0 µM; active compounds read high
How it was run: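 Genetically defined yeast (DNA repair-deficient) exposed to compounds; growth inhibition determined relative to vehicle.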

Measured: growth inhibition

O=S1(=O)c2ccccc2NC(c2ccc3ccccc3c2)CC1c1ccccc1F (stereo unspecified)
inactive: [1] -25.3% | [2] -28.1% | [3] -47% | [4] 4.95% | [5] -18.4% | [6] -14.2%

CC1(C(=O)O)CCC(C(=O)Nc2ccccc2)C1(C)C (stereo unspecified)
inactive: [1] -11.2% | [2] -20.6% | [3] 5.05% | [4] -0.35% | [5] -13.1% | [6] 1.9%

CC1(C)N=C(Oc2ccccc2)n2nccc2N1
inactive: [1] -12.6% | [2] -15.6% | [3] -14.6% | [4] 2.55% | [5] -18.3% | [6] -29.6%

CC(=O)N1CN2C(=O)CCC2c2cc(C)ccc21 (stereo unspecified)
inactive: [1] 10.1% | [2] 14.9% | [3] -2.65% | [4] 7.8% | [5] 0.95% | [6] -57.4%

CC(C)Oc1ccc(N2C(=O)C(C)CNC2=S)cc1 (stereo unspecified)
inactive: [1] -13.9% | [2] -1.9% | [3] -1.3% | [4] 4.9% | [5] 6.4% | [6] -8.55%

Cc1nc(N)c(N2CCN(Cc3ccccc3)CC2)c(=O)[nH]1
inactive: [1] -26.4% | [2] 1.85% | [3] -33.9% | [4] 16.8% | [5] 29.6% | [6] -25.3%

CC1(C)C[C@H](OC2CCCCO2)[C@H]2O[C@@]2(C)C1 (stereo partly specified)
inactive: [1] 10.8% | [2] 4.3% | [3] -29.8% | [4] 1.1% | [5] 18.4% | [6] 3.95%

CCOc1ccc(N=c2ccn3ccccc3c2)cc1
inactive: [1] -2.05% | [2] -10.3% | [3] -24.2% | [4] -24.4% | [5] 8.75% | [6] -28.5%

COc1cc2c(cc1OC)C1(CCBr)C3CC4C(=CCOC5CC(=O)N2C1C54)CN3C(=O)Cc1ccccc1 (stereo unspecified)
inactive: [1] 27.8% | [2] -11.9% | [3] -3.45% | [4] 7.4% | [5] 4.75% | [6] 3.7%

Cn1c2ccccc2c(=O)c2cc(NC(=O)/C=C/C(=O)Nc3ccc4c(c3)c(=O)c3ccccc3n4C)ccc21
inactive: [1] -3.25% | [2] 0.75% | [3] -2.7% | [4] -14.6% | [5] -3.8% | [6] 5.9%

N=C(N)SCc1cccc(-c2nc3ccccc3c(=O)o2)c1
inactive: [1] 22.2% | [2] 17.4% | [3] 7.9% | [4] 5.95% | [5] 20.8% | [6] 16.9%

Cc1cc(O)cc(O)c1C(=O)O[C@]1(C)C(=O)C=C2C=C(/C=C/C(=O)O)OC=C2C1=O
inactive: [1] -2.6% | [2] -16.9% | [3] -9.95% | [4] 9.6% | [5] -13.5% | [6] -3.9%

COc1ccccc1C(O)(c1ccccc1)C(O)(c1ccccc1)c1ccccc1OC (stereo unspecified)
inactive: [1] -20.1% | [2] 2.65% | [3] -20.2% | [4] 15.6% | [5] -5.65% | [6] -4.2%

CC1C(=O)CCC2CCCCC21 (stereo unspecified)
inactive: [1] 18.1% | [2] -17.4% | [3] 8.05% | [4] 7.95% | [5] 12.2% | [6] 17.2%

Cc1cc2ccccc2c(Br)c1C
inactive: [1] 5% | [2] 4.95% | [3] 26% | [4] -36.8% | [5] -4.35% | [6] 4.7%

Cc1cc2c(cc1C)NC1=C(N2)OC(c2ccc(C3OC4=C(Nc5cc(C)c(C)cc5N4)C3=O)cc2)C1=O (stereo unspecified)
inactive: [1] 32.2% | [2] 14.8% | [3] 9.95% | [4] 16.5% | [5] 0.75% | [6] 29.6%

CNc1ccc(Oc2ccccc2)cc1[N+](=O)[O-]
inactive: [1] -2.2% | [2] 6.4% | [3] -11.3% | [4] -34.6% | [5] -9.9% | [6] -11%

CN(C)c1ccc(C(=C2C=CC(=[N+](C)C)C=C2)c2c(O)c(S(=O)(=O)[O-])cc3cc(S(=O)(=O)O)ccc23)cc1
inactive: [1] 1.4% | [2] -21.5% | [3] -41.5% | [4] 15.1% | [5] -14.6% | [6] 27.1%

Cc1cc(C)n(-c2nc(-n3nc(C)cc3C)nc(-n3nc(C)cc3C)n2)n1
inactive: [1] -34.2% | [2] -32.2% | [3] -1.7% | [4] -20.6% | [5] -21.1% | [6] -41.5%

O=c1[nH]c2nc(Cl)nc(Cl)c2[nH]1
inactive: [1] 28.4% | [2] 5.55% | [3] 11.4% | [4] 12.1% | [5] 8.3% | [6] 45%

O=C(Nc1ccc(Cl)cc1)c1ccc(C(=O)Nc2ccc(Cl)cc2)cc1
inactive: [1] -12.9% | [2] -26.4% | [3] -20.1% | [4] 5.35% | [5] -6.4% | [6] -24.9%
